TDP1 cell noCPT = qHTS for Inhibitors of human tyrosyl-DNA phosphodiesterase 1 (TDP1): qHTS in cells in absence of CPT; DT40 Tdp1-/- hTDP1 cells, no CPT, ATP luminescence, 48 h; 420,000 compounds, 15% hits; Potency, µM (titrated, usually from 46.2 µM), for inactives: at the highest dose activity change, negative = growth inhibition, hits mostly inhibitors; further: potency means the concentration at half of the fitted maximal effect; nearly all actives have a fitted effect of over 55% in size
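Chicken DT40 Tdp1-/- cells stably complemented with human TDP1 were seeded at 400 cells/well with DMSO in place of 20 nM camptothecin. After compound pinning, cells grew at least 48 hr at 37 °C; viability read by CellTiter-Glo luminescence.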
IL1B secr inh = blocks inflammasome-driven IL-1 beta release | THP-1 LPS/ATP IL-1B secretion, AlphaLISA, 16 h; active compounds read low | 360,000 compounds, 4.7% hits | AID 743279 | activity change, % at 57.5 µM; in the data active means activity change below about -50%; inconclusive means mostly about -30% to -49%
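Secreted IL-1B measured by AlphaLISA bead assay after 16 h compound exposure of THP-1 cells; compounds (final up to 57.5 uM) added 1 h before LPS (250 ng/mL) and ATP (1.25 mM) stimulation; lower signal means less secretion.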
Six1-Eya2 inh = blocks human Six1 binding to Eya2; AlphaScreen GST-Six1/His-Eya2 binding, biochemical; active compounds read low; 360,000 compounds, 0.56% hits; Q15475+O00167; activity change, % (concentration not given with the values); in the data active means activity change below about -65%; inconclusive means mostly about -30% to -63%
Target sequence (O00167 whole entry, looked up): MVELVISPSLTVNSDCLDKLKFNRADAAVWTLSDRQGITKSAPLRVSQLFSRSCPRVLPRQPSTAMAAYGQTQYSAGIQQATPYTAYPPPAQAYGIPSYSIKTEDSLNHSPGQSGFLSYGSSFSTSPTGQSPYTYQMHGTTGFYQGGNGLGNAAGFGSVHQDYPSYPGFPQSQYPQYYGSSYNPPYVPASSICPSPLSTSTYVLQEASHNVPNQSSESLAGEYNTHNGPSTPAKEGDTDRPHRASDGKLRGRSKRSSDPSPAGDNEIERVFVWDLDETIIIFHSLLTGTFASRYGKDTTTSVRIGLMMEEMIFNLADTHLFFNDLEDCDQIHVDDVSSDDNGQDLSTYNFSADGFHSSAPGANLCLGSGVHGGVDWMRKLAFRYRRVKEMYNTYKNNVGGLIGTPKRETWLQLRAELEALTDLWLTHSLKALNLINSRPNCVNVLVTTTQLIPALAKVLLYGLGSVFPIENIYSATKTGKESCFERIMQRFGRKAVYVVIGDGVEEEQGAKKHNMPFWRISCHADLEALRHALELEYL
Target sequence (Q15475 whole entry, looked up): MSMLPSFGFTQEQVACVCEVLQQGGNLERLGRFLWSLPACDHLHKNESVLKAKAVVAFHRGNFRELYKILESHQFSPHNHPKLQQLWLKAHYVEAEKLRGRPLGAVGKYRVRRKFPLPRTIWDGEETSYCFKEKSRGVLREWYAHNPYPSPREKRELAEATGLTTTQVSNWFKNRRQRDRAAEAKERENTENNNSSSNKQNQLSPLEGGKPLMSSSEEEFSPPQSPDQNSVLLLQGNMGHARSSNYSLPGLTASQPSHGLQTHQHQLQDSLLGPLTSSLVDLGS
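GST-Six1 + His-Eya2 (5X stock: 250/500 nM); Tris pH 8.0, 300 mM NaCl, 0.05% BSA, 0.02% Tween 20; GSH donor/Ni acceptor beads; 1 h 37 °C dark; AlphaScreen readout.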
TDP1 block = inhibitors of human tyrosyl-DNA phosphodiesterase TDP1; Potency, µM (doses to about 130 µM), for inactives: at the top dose activity change, negative = inhibition, actives largely listed as inhibitors; AID 485290; 350,000 compounds, 0.28% hits; recombinant TDP1, AlphaScreen DNA substrate cleavage; further: potency means the concentration at half of the fitted maximal effect; nearly all actives have a fitted effect of over 40% in size
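Here, a 5' biotin and 3' phosphotyrosine-FITC DNA oligonucleotide reports Tdp1 activity: intact substrate bridges AlphaScreen beads, while cleavage leaves a 3' phosphate and drops signal. All incubations at room temperature.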
CtBP-E1A inh = inhibitors of CtBP/E1A interaction; AlphaScreen GST-E1A/His-CtBP binding, 1536-well; active compounds read low; activity change, % (no concentration beside the values); 340,000 compounds, 0.49% hits; AID 651724; in the data active means activity change below about -65%; inconclusive means mostly about -30% to -63%
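Protein mix (5X: 125 nM each GST-E1A, His-CtBP) was incubated with pinned compound 2 h at 37 deg C in dark, in 50 mM Tris pH 8.0 buffer with 300 mM NaCl. Glutathione donor and nickel acceptor beads followed; AlphaScreen signal read after 1 h.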
DT40 TDP1 CPT = DT40-hTDP1 cell growth loss with CPT | chicken DT40 Tdp1-/-;hTDP1 cells + 20 nM CPT, ATP luminescence, 48 h | AID 686979 | Potency, µM (titrated, usually from 46.2 µM), inactives show top-dose activity change, negative = growth inhibition, hits mostly inhibitors | 420,000 compounds, 12% hits; further: potency means the concentration at half of the fitted maximal effect; nearly all actives have a fitted effect of over 55% in size
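Chicken DT40 Tdp1-/- cells complemented with human TDP1, 400 cells/well, exposed to compounds plus 20 nM camptothecin for at least 48 h at 37 C; viability read as ATP content by CellTiter-Glo luminescence.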
Active calls of the source: *; u = inconclusive; x = no result given. An excerpt weighted towards active compounds, which were near 18% of everything screened. Unless noted, the call rests on the fitted dose curve; in most records, active means well fitted curve in the direction sought with a large enough effect; inconclusive means small, poorly fitted or top-dose-only effect, or another doubt; inactive means no such curve, though single readings can be large; an effect the other way counts as inactive or inconclusive. On the % scale 0 is the no-effect control and ±100 the full control effect.

SMILES | TDP1 cell noCPT | IL1B secr inh | Six1-Eya2 inh | TDP1 block | CtBP-E1A inh | DT40 TDP1 CPT
Cc1ccc2[nH]c3c(NCc4ccco4)ncnc3c2c1 | 18.4µM* | -21.2 | -6.8 | 1.1% | 21.1 | 23.1µM*
COc1ccc(-c2ccc(SCC(=O)c3ccccc3)nn2)cc1OC | 13µM* | -8.4 | -24.0 | 5.0% | -12.8 | u
COc1ccc(NC(=O)CN(C)C(=O)/C=C/c2cn(-c3ccccc3)nc2-c2ccc(F)cc2)cc1 | 23.1µM* | -20.7 | -12.1 | -8.7% | 5.9 | u
COc1ccc(C(=O)NCC(c2ccc3c(c2)OCO3)N2CCN(c3ccc(OC)cc3)CC2)cc1 (stereo not given) | 5.8µM* | -16.9 | u | x | -7.2 | 3.26µM*
COc1ccc(C2=C(Nc3ccccc3)c3ccccc3C2=O)cc1 | u | 15.5 | -21.0 | -0.6% | -25.7 | -11.7%
O=C(NC1CCCCC1)c1cccc2c1C(=O)c1ccc(-c3ccc(OC(F)(F)F)cc3)cc1S2(=O)=O | 9.2µM* | 11.3 | 2.3 | 2.6% | -8.1 | 9.2µM*
OC(CC(O)c1ccccc1)c1ccccc1 (stereo not given) | 0.9% | -1.8 | 7.7 | x | 6.3 | -2.1%
CC1=C(C)/C(=N\OS(=O)(=O)c2ccccc2)C=CC1=O | 0.562µM* | -120.6* | -1.9 | 10.4% | 2.0 | 0.562µM*
O=C(O)c1ccc(NC(=O)c2ccc(Cl)cc2)c(NC(=O)c2ccc(Cl)cc2)c1 | 7.2% | 1.2 | 0.6 | x | -4.7 | 27.1%
COc1cc(/C=C(\C#N)c2ccccn2)ccc1OCc1ccc(Cl)cc1 | 23.1µM* | -11.5 | 19.9 | -8.2% | 34.4 | u
CCCN(C(=O)CCn1cnc2onc(-c3ccc(F)cc3)c2c1=O)c1ccccc1C | 16.4µM* | x | x | 2.1% | x | 18.4µM*
CCOC(=O)[C@H]1[C@H]2COc3ccc(C)cc3[C@@H]2N2C(=O)c3ccc(Cl)cc3NC(=O)[C@@]12C | u | -2.2 | -15.7 | 0.7% | -27.5 | u
O=c1c(-c2ccnn2-c2ccccc2F)cnc2n1CCS2 | 2.3% | 13.7 | 7.9 | 2.9% | 3.5 | 1.3%
Cc1noc(C)c1Cn1c(C)c(C(=O)NCc2ccc3c(c2)OCCO3)sc1=O | 16.4µM* | 29.9 | -6.4 | x | -1.3 | 8.2µM*
OCCNc1nc(Nc2ccc(Br)cc2)nc2ccccc12 | 6.51µM* | -101.5* | -1.4 | 2.6% | -6.6 | 5.8µM*
CC(=O)Nc1cccc(NC(=O)c2ccc([N+](=O)[O-])cc2Cl)c1 | u | 3.3 | -5.4 | 0.0% | 8.6 | -16.9%
CCN(c1ccccc1)S(=O)(=O)c1ccc(OC)c(NC(=O)c2ccco2)c1 | 20.6µM* | 14.0 | -27.8 | x | 0.9 | u
O=C1C=Cc2cccc3ccc(O)c1c23 | 14.6µM* | u | -12.0 | x | -15.5 | 23.1µM*
CCC(C)[C@H](NC(=O)N1CC(=O)Nc2ccccc21)C(=O)N1CCC[C@@H]1C(=O)O (stereo not given in full) | -4.3% | -1.0 | 2.5 | x | 6.1 | 0.7%
CN1CCN(c2ccc(NC(=O)CSc3nnnn3-c3ccccc3F)cc2)CC1 | -22.5% | -6.6 | -3.3 | 1.7% | -2.9 | u
Cc1ccccc1OC(C)C(=O)N1CCC(Cc2ccccc2)CC1 (stereo not given) | u | -54.5* | 9.0 | 1.5% | 6.8 | u
Nn1c(SCC(=O)NCc2ccccc2)nnc1C1CC1 | 5.6% | -16.2 | -14.3 | 2.0% | -27.1 | -24.5%
C/C(=N/NC(=O)c1ccc(C)s1)c1cccc(NC(=O)COc2ccc(Cl)cc2C)c1 | u | -2.1 | 8.4 | 2.0% | 3.7 | u
O=C(Oc1cccc2ccccc12)c1ccccc1 | u | -5.6 | 54.9 | x | 48.5 | 3.7%
O=C1C2C3C=CC(CNS(=O)(=O)c4ccccc4[N+](=O)[O-])(O3)C2C(=O)N1c1ccccc1 (stereo not given) | -2.6% | 0.0 | 7.7 | 8.2% | 1.6 | u
COc1ccc(/C(O)=C/c2nc3ccc(C(=O)NCCc4cccc(C)c4)cc3[nH]c2=O)cc1OC | 2.31µM* | 67.1 | 4.7 | 3.4% | 5.0 | 2.91µM*
